Measurements from the supplement of paper PMC11732987, “Enantioselective OTUD7B fragment discovery through chemoproteomics screening and high-throughput optimisation” (Communications Chemistry, 2025).

Experiments:
Test in all cases: log2 ratio of Biotin-Ahx-Ub-VS probe labelling (fragment/DMSO); higher = less target engagement (more negative = stronger competition), active = hit call of the paper (q ≤ 0.05, log2 ratio ≤ -1)
Settings in all cases: compound concentration: 200 uM; treatment time: 3 h
USP42 = molecular target: T1, USP42 (UniProt Q9H9J4)
T1 sequence (whole entry): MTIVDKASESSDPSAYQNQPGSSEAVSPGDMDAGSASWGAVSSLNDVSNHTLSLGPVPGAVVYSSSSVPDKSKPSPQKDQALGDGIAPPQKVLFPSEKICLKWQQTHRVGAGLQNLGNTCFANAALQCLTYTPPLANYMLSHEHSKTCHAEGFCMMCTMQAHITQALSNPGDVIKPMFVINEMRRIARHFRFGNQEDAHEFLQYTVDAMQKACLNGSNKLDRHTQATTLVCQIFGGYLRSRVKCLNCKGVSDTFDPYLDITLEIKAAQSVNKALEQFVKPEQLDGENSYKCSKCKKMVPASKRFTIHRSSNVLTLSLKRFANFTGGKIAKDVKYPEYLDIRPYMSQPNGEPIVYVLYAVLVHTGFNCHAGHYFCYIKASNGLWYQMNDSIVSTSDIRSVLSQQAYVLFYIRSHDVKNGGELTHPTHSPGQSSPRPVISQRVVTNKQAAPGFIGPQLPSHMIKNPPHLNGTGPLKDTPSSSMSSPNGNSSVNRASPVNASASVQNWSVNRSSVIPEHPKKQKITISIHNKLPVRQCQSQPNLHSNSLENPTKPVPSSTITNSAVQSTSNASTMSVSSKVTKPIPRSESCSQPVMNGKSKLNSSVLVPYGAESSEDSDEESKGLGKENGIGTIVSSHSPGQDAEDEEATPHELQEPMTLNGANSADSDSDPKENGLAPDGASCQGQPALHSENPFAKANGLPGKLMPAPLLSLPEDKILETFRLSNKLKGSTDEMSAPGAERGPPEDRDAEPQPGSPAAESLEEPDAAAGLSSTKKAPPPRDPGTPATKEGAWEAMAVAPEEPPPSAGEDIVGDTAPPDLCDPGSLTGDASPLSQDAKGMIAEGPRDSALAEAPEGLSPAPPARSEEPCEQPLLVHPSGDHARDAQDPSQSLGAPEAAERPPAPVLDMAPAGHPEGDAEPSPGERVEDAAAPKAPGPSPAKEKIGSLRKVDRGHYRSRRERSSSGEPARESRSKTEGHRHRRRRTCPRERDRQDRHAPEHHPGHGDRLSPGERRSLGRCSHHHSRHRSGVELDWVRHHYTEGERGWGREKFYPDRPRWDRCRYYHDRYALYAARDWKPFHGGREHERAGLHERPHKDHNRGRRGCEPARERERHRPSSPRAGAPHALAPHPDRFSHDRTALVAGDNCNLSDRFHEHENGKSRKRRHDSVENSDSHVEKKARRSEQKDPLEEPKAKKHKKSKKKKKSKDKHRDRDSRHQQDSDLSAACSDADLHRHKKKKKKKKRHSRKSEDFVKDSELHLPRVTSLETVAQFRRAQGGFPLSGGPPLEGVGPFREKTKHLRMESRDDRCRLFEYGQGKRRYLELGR
Method in brief: (§1)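 In triplicate, 495 µg of HEK293T lysate per sample was incubated with fragment at 200 µM or vehicle for 3 h. Biotin-Ahx-Ub-VS was then added to 0.5 µM final for 1 h, and labelled DUBs were captured with NeutrAvidin, digested with LysC and trypsin, and measured by diaPASEF LC-MS/MS. Data are average log2 fragment/vehicle ratios by unpaired t-test from global-median-normalised Spectronaut label-free quantities, restricted to proteins with ≥2 unique peptides.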

USP46 = USP46 (UniProt P62068)
Method in brief: as §1

USP47 = molecular target: T2, USP47 (UniProt Q96K76)
T2 sequence (whole entry): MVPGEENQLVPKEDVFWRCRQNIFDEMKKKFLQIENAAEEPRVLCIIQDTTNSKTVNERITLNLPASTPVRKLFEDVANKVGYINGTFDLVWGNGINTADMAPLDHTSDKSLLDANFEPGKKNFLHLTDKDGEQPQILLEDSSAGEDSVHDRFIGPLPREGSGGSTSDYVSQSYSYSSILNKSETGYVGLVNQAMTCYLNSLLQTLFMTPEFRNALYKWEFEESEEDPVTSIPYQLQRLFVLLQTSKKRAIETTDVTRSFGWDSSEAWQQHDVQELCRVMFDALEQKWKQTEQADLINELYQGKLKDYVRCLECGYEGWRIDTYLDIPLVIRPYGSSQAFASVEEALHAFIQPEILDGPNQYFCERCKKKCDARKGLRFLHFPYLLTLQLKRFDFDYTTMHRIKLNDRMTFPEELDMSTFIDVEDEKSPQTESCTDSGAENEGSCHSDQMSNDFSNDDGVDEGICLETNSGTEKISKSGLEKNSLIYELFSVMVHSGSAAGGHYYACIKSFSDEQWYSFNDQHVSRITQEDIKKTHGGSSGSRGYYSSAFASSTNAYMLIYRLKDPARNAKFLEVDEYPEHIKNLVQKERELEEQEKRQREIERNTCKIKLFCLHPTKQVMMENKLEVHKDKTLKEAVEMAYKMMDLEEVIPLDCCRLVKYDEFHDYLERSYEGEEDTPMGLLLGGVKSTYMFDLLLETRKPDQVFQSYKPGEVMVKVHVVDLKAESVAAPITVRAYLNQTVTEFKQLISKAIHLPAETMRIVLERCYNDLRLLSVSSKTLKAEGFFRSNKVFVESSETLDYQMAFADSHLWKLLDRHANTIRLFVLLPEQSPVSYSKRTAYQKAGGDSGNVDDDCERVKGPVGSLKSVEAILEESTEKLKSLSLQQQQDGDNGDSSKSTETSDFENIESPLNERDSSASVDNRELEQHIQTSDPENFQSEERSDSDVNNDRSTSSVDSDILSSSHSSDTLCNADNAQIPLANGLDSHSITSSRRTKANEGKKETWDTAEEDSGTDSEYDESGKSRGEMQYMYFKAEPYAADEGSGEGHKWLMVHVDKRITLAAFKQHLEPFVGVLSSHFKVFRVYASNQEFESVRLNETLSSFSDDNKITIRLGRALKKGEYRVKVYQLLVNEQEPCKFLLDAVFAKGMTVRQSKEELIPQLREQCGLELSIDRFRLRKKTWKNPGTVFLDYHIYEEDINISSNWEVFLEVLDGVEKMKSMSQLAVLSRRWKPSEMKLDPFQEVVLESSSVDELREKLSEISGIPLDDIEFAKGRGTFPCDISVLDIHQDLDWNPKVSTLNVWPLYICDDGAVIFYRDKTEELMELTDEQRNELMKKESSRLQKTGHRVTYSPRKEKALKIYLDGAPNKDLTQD
Method in brief: as §1

USP48 = molecular target: T3, USP48 (UniProt Q86UV5)
T3 sequence (whole entry): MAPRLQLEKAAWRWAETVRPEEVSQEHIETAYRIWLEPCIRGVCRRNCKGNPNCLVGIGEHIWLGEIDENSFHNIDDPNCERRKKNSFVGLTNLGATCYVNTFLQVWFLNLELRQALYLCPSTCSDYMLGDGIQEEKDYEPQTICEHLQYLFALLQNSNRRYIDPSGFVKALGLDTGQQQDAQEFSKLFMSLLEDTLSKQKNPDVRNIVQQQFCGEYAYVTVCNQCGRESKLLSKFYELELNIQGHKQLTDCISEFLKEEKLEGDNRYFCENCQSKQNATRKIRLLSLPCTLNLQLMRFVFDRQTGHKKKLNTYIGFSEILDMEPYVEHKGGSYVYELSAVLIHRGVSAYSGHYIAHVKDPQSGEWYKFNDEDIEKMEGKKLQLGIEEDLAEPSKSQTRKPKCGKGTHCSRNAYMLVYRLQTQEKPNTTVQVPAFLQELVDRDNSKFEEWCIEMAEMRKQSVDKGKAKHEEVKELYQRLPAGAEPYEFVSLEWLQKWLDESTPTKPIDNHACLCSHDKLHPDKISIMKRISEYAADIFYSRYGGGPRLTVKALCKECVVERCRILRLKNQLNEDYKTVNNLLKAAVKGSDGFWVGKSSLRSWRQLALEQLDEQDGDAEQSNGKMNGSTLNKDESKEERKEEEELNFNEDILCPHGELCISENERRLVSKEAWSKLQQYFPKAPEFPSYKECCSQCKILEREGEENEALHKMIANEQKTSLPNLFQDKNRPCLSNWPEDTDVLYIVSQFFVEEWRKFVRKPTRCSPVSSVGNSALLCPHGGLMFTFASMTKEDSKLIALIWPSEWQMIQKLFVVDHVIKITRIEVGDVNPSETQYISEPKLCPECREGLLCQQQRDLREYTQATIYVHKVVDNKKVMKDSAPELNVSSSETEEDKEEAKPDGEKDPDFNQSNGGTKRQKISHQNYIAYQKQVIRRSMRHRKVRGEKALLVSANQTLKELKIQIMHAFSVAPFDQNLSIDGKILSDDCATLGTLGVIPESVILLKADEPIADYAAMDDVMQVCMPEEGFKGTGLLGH
Method in brief: as §1

USP5 = molecular target: T4, USP5 (UniProt P45974)
T4 sequence (whole entry): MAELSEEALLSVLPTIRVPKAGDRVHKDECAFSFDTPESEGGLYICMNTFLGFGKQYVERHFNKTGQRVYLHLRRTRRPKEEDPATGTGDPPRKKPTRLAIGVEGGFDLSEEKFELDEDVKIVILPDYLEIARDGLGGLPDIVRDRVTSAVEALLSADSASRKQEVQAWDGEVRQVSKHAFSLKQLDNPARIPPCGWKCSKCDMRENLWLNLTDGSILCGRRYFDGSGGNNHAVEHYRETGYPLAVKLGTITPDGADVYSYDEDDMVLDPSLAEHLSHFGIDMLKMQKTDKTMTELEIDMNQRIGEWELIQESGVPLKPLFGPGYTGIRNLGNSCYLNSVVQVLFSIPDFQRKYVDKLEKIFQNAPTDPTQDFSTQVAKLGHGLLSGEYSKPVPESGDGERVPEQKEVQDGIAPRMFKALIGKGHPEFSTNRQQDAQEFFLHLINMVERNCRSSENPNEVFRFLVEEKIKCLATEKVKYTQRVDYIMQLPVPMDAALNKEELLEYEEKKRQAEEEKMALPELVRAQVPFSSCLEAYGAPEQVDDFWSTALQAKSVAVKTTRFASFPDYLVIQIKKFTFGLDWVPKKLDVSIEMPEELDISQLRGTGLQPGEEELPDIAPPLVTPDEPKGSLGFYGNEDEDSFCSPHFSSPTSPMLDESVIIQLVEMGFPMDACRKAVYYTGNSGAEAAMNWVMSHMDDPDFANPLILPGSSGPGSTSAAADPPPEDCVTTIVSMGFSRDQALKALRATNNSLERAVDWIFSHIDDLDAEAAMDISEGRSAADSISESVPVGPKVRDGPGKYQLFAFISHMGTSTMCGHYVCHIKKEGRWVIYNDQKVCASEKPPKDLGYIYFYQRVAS
Method in brief: as §1

USP54 = USP54 (UniProt Q70EL1)
Method in brief: as §1

USP7 = USP7 (UniProt Q93009)
Method in brief: as §1

USP8 = molecular target: T5, USP8 (UniProt P40818)
T5 sequence (whole entry): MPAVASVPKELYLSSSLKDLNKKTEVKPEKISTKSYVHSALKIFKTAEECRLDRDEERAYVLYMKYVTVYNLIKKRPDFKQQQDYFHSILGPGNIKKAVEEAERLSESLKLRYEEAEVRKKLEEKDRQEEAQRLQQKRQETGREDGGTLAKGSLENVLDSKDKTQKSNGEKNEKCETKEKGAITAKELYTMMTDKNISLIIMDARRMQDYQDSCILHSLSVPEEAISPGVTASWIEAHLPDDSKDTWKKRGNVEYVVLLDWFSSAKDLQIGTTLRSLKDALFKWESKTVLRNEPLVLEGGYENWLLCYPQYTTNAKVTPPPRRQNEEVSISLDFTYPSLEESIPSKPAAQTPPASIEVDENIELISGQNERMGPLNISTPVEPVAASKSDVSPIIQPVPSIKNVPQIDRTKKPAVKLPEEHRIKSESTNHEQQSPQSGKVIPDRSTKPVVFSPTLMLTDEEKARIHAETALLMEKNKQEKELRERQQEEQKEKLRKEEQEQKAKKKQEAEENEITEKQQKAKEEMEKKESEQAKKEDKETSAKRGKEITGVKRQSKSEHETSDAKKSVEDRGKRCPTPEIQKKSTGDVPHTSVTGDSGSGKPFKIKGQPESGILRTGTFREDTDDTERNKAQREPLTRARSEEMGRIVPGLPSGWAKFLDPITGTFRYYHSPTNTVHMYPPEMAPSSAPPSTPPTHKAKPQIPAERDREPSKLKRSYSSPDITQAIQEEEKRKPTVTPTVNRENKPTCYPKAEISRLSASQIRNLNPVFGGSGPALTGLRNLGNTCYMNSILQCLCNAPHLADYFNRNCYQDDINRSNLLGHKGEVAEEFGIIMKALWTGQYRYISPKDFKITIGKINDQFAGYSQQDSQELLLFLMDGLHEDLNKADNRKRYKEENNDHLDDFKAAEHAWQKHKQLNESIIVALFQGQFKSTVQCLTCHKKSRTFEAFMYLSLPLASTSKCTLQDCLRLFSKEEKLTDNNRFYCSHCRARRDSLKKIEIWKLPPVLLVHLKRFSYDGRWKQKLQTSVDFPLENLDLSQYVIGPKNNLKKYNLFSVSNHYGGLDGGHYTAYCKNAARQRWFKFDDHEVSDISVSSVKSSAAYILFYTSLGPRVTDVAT
Method in brief: as §1

Measured: log2 ratio of Biotin-Ahx-Ub-VS probe labelling

Chain of USP7 (Q93009 whole entry, looked up): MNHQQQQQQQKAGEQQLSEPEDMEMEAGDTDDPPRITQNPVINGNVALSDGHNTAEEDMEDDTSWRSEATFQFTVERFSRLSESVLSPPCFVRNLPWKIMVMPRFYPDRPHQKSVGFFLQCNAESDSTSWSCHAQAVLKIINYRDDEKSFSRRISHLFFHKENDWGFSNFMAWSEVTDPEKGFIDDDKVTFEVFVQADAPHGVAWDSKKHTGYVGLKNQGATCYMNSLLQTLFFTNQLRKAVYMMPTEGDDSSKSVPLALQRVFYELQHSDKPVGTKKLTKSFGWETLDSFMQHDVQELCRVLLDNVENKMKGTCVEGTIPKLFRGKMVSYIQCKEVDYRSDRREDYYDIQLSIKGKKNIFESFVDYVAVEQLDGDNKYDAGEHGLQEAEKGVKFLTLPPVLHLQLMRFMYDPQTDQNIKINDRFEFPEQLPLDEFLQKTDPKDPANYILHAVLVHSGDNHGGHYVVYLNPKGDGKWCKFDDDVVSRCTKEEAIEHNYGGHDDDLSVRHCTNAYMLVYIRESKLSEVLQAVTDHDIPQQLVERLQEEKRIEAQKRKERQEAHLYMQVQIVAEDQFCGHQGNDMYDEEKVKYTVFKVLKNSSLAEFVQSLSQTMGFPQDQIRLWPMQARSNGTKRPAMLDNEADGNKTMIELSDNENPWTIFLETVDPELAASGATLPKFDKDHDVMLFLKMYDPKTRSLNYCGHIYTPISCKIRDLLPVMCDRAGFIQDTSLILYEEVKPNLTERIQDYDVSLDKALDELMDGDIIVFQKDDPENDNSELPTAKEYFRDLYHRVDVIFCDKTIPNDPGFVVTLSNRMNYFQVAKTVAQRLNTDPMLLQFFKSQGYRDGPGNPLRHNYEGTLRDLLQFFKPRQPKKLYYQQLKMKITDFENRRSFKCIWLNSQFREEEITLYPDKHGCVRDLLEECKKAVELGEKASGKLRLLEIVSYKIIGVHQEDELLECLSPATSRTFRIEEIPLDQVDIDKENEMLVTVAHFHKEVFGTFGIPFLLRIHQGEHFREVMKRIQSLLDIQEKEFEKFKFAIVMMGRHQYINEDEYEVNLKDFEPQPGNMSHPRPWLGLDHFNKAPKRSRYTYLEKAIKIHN
Chain of USP54 (Q70EL1 whole entry): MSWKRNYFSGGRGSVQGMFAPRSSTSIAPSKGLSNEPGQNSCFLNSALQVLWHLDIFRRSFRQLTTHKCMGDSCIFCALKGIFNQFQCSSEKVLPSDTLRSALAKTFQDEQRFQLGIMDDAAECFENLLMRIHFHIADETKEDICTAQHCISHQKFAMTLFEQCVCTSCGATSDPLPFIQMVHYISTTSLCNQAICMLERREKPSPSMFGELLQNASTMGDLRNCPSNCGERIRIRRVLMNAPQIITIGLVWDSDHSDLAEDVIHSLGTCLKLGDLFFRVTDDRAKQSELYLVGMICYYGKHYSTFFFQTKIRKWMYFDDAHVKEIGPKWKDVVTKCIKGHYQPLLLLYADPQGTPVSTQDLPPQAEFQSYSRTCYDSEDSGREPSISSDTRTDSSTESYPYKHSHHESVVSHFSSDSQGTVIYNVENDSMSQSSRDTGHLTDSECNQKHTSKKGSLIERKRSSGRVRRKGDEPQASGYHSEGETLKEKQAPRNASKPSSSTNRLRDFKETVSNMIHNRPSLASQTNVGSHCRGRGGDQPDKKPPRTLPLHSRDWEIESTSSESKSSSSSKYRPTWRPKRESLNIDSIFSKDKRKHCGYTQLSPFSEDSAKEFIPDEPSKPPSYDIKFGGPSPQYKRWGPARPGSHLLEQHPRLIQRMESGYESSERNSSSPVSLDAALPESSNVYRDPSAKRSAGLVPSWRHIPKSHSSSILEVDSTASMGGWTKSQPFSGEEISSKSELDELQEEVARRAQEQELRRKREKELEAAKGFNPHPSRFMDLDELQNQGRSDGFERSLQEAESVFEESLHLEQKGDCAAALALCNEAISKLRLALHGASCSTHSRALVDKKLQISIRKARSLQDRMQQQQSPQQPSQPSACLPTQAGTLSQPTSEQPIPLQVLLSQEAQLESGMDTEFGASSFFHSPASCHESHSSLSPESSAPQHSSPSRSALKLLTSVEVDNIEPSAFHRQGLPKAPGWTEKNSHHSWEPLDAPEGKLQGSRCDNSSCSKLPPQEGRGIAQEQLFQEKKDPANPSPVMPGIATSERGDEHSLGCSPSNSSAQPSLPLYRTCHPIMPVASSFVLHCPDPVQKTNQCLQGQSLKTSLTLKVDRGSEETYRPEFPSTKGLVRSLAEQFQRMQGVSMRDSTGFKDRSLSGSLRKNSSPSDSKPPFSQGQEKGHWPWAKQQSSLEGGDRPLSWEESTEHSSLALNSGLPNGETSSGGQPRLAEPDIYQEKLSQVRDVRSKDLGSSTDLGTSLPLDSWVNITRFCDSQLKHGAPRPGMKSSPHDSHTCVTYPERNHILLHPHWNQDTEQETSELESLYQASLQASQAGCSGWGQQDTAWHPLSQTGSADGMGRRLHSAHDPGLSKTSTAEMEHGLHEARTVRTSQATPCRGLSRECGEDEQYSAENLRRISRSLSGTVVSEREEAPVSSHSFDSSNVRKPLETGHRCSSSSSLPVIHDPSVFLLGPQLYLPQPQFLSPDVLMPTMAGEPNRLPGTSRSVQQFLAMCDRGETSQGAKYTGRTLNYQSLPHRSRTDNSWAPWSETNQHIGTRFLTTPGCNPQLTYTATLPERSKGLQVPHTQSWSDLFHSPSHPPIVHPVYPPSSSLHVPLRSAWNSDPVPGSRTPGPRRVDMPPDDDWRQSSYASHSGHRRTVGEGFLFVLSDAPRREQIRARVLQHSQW
Chain of USP46 (P62068 whole entry): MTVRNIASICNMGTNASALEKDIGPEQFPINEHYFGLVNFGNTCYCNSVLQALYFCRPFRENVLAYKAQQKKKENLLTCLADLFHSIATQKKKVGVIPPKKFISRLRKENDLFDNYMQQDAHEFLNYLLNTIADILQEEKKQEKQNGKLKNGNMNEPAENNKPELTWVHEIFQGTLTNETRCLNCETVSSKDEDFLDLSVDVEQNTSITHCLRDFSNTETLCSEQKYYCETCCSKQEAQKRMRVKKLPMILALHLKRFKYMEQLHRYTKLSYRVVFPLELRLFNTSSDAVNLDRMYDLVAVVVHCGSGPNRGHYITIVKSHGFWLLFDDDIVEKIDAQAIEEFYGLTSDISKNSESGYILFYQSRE

O=C(CCl)NCc1ccc2c(c1)OCO2
inactive: USP42 0.271 | USP46 0.12 | USP47 0.0619 | USP48 -0.33 | USP5 0.376 | USP54 0.581 | USP7 -0.297 | USP8 -0.155
